Measured values: PubChem BioAssay (NCATS)
Results filed as inconclusive are left out. Active and inactive are the calls of the source. Calls follow the shape of the dose curve; as a rule, active = well fitted curve in the direction sought with a large enough effect; inconclusive = small, poorly fitted or top-dose-only effect, or another doubt; inactive = no such curve, though single readings can be large; an effect the other way counts as inactive or inconclusive.

How the values were obtained:
[1] = qHTS of pediatric cancer cell lines to identify multiple opportunities for drug repurposing: Confirmatory screen for BT-37 cells (AID 1347117);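 also: viability measured after 48 h of compound exposure; nearly all actives have a fitted effect of over 55% in size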
How it was run: (§1)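 Cells (500-1,000/well) in growth media were settled 5 h at 37 degrees C, then given compounds for 48 h. Viability was read as CellTiter-Glo luminescence. Primary runs used MIPE at 11 points (0.78 nM-46 µM) and NPC at 8 points (0.59 nM-46 µM); follow-ups used 11 points.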

[2] = qHTS of pediatric cancer cell lines to identify multiple opportunities for drug repurposing: Confirmatory screen for TC32 cells (AID 1347118);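 also: cells exposed to compound for 48 h before the read; nearly all actives have a fitted effect of over 65% in size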
How it was run: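 qHTS, TC32, 48 h drug treatment, CellTiter-Glo luminescence as a proxy for metabolically active cells; primary top concentration 46 µM (MIPE 11-pt, NPC 8-pt); confirmatory 11-pt.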

[3] = qHTS of pediatric cancer cell lines to identify multiple opportunities for drug repurposing: Confirmatory screen for control Hh wild type fibroblast cells (AID 1347121); also: nearly all actives have a fitted effect of over 70% in size
How it was run: as §1

[4] = qHTS of pediatric cancer cell lines to identify multiple opportunities for drug repurposing: Confirmatory screen for U-2 OS cells (AID 1347122); also: nearly all actives have a fitted effect of over 65% in size
How it was run: as §1

[5] = qHTS of pediatric cancer cell lines to identify multiple opportunities for drug repurposing: Confirmatory screen for RD cells (AID 1347124);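 also: cells exposed to compound for 48 h before viability readout; nearly all actives have a fitted effect of over 65% in size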
How it was run: as §1

[6] = qHTS of pediatric cancer cell lines to identify multiple opportunities for drug repurposing: Confirmatory screen for Rh30 cells (AID 1347126); also: nearly all actives have a fitted effect of over 55% in size
How it was run: as §1

[7] = qHTS of pediatric cancer cell lines to identify multiple opportunities for drug repurposing: Confirmatory screen for MG 63 (6-TG R) cells (AID 1347119); also: nearly all actives have a fitted effect of over 55% in size
How it was run: as §1

[8] = qHTS of pediatric cancer cell lines to identify multiple opportunities for drug repurposing: Confirmatory screen for Saos-2 cells (AID 1347127); also: nearly all actives have a fitted effect of over 60% in size
How it was run: as §1

[9] = qHTS of pediatric cancer cell lines to identify multiple opportunities for drug repurposing: Confirmatory screen for Rh41 cells (AID 1347123);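 also: 48 h compound exposure; nearly all actives have a fitted effect of over 60% in size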
How it was run: as §1

[10] = qHTS of pediatric cancer cell lines to identify multiple opportunities for drug repurposing: Confirmatory screen for Rh18 cells (AID 1347125); also: nearly all actives have a fitted effect of over 55% in size
How it was run: as §1
Potency is read from the fitted curve at half-maximal effect.

| SMILES | Potency [1] | Potency [2] | Potency [3] | Potency [4] | Potency [5] | Potency [6] | Potency [7] | Potency [8] | Potency [9] | Potency [10] |
| --- | --- | --- | --- | --- | --- | --- | --- | --- | --- | --- |
| CC(C)c1cc(C(=O)N2Cc3ccc(CN4CCN(C)CC4)cc3C2)c(O)cc1O | 414 nM (active) | 465 nM (active) | inactive | 414 nM (active) | 522 nM (active) | 585 nM (active) |  |  |  |  |
| Nc1ncnc2c1c(-c1cnc3[nH]ccc3c1)nn2C1CCCC1 | 2330 nM (active) | 1470 nM (active) |  |  |  | 585 nM (active) | 414 nM (active) | 1850 nM (active) |  |  |
| O=C(Nc1cn[nH]c1-c1nc2ccc(CN3CCOCC3)cc2[nH]1)NC1CC1 | inactive |  | inactive | inactive | inactive | inactive | inactive | inactive | inactive |  |
| Cc1cc(Nc2cc(NC(=O)c3c(Cl)cccc3Cl)ccn2)nc(N)n1 | 5220 nM (active) | 827 nM (active) | 20800 nM (active) |  | inactive | 24000 nM (active) |  | 1310 nM (active) |  |  |
| CC(C)c1nn(-c2c(Cl)cccc2Cl)c2nc(Cc3ccc(OCCO)cc3)[nH]c(=O)c12 | 82.7 nM (active) | 131 nM (active) |  | 82.7 nM (active) | 208 nM (active) |  |  | 82.7 nM (active) |  |  |
| CC=CC1=C(C(=O)O)N2C(=O)[C@H](NC(=O)[C@H](N)c3ccc(O)cc3)[C@@H]2SC1 | inactive |  | inactive | inactive | inactive | inactive | inactive |  | inactive |  |
| COc1ccc(OC)c(-c2nnc3ccc(-c4ccc(OC)c(O[C@@H]5CCOC5)c4)nn23)c1 | 7370 nM (active) | 2930 nM (active) |  |  | 11700 nM (active) | 4140 nM (active) |  |  |  | inactive |
| CNC(=O)c1nn(C)c2c1C(C)(C)Cc1cnc(Nc3ccc(N4CCN(C)CC4)cc3)nc1-2 | 1040 nM (active) | 1650 nM (active) | inactive | 1310 nM (active) | 233 nM (active) | 928 nM (active) |  |  | 3290 nM (active) | 4650 nM (active) |
| O=C(C=Cc1cccnc1)NCCCCC1CCN(C(=O)c2ccccc2)CC1 | inactive |  | inactive | inactive | inactive | inactive | inactive |  | inactive |  |
| COc1ccc(F)c(F)c1C(=O)c1cnc(NC2CCN(S(C)(=O)=O)CC2)nc1N | 2330 nM (active) | 2080 nM (active) | inactive | 3290 nM (active) | 827 nM (active) | inactive |  |  | 2330 nM (active) |  |
| Cc1cnc(-c2cnc(NCCNc3ccc(C#N)cn3)nc2-c2ccc(Cl)cc2Cl)[nH]1 | inactive |  | inactive | inactive | inactive | inactive | 737 nM (active) | inactive |  | inactive |
| CC(C)(C)c1cc(NC(=O)Nc2ccc(-c3cn4c(n3)sc3cc(OCCN5CCOCC5)ccc34)cc2)no1 | 18500 nM (active) | 3290 nM (active) |  | 20800 nM (active) |  |  |  |  |  |  |
| CC[C@@H]1C(=O)N(C)c2cnc(Nc3ccc(C(=O)NC4CCC(N5CCN(CC6CC6)CC5)CC4)cc3OC)nc2N1C(C)C (stereo partly specified) | inactive |  | inactive | inactive | inactive | inactive | inactive | inactive | inactive |  |
| Cc1nc2cnc3ccc(C#Cc4cccnc4)cc3c2n1-c1ccc(C(C)(C)C#N)cc1 | 1510 nM (active) | 676 nM (active) |  | 2140 nM (active) | 12000 nM (active) | 1350 nM (active) |  | 5370 nM (active) | 851 nM (active) | 1910 nM (active) |
| O=C(NC1CCNCC1)c1[nH]ncc1NC(=O)c1c(Cl)cccc1Cl | 2400 nM (active) | 2400 nM (active) | inactive | 1850 nM (active) | 737 nM (active) | 465 nM (active) |  | 2690 nM (active) | 1170 nM (active) |  |
| CCOc1cc2ncc(C#N)c(Nc3ccc(F)c(Cl)c3)c2cc1NC(=O)C=CCN(C)C | 65.7 nM (active) | 58.5 nM (active) | inactive |  | inactive |  |  | 104 nM (active) |  |  |
| CC(C)(C)c1cnc(CSc2cnc(NC(=O)C3CCNCC3)s2)o1 | 261 nM (active) | 465 nM (active) | inactive | 1310 nM (active) | 585 nM (active) |  |  | 465 nM (active) |  |  |
| CC(C)c1cc(-c2n[nH]c(=O)n2-c2ccc3c(ccn3C)c2)c(O)cc1O | inactive | inactive | inactive |  |  |  |  |  |  |  |
| Cn1c2ccccc2c2c3c(c4c5ccccc5n(CCC#N)c4c21)CNC3=O | 5850 nM (active) | 4140 nM (active) | inactive | 3690 nM (active) |  |  |  | 9270 nM (active) |  |  |

| SMILES | Potency [1] | Potency [2] | Potency [3] | Potency [4] | Potency [5] | Potency [6] | Potency [7] | Potency [8] | Potency [9] | Potency [10] |
| --- | --- | --- | --- | --- | --- | --- | --- | --- | --- | --- |
| COc1cc(=C2C=c3ccccc3=N2)[nH]c1=Cc1[nH]c(C)cc1C | 7370 nM (active) | 7370 nM (active) |  |  |  | 17400 nM (active) |  | 8270 nM (active) |  |  |
| Cc1ccc(C(=O)Nc2cccc(C(F)(F)F)c2)cc1-c1ccc2nc(NCCN3CCOCC3)ncc2c1 | 4140 nM (active) | 6570 nM (active) |  | 4140 nM (active) | 7370 nM (active) | 5220 nM (active) |  | 8270 nM (active) | 5850 nM (active) | 7370 nM (active) |
| Cc1ccc(-c2ncn(-c3ccc(Nc4nccc(-c5cccc(N6CCOCC6)c5)n4)cc3)n2)cn1 | 85.1 nM (active) | 135 nM (active) | inactive | 240 nM (active) | 240 nM (active) | 120 nM (active) |  | 107 nM (active) | 151 nM (active) | 107 nM (active) |
| OCCCNc1cc(-c2ccnc(Nc3cccc(Cl)c3)n2)ccn1 | 261 nM (active) | 165 nM (active) | inactive |  |  | 414 nM (active) |  | 261 nM (active) | 52.2 nM (active) |  |
| CN1CCN(c2cc(C(=O)Nc3ccc4c(c3)-c3c(c(C(N)=O)nn3-c3ccc(F)cc3)CC4)c(Cl)cn2)CC1 | 20800 nM (active) | 20800 nM (active) |  |  |  | 465 nM (active) |  |  | 14700 nM (active) | 26100 nM (active) |
| NC(=O)c1cccc2cn(-c3ccc([C@@H]4CCCNC4)cc3)nc12 | 5220 nM (active) | 1650 nM (active) | inactive | inactive |  |  |  | inactive |  |  |
| CCS(=O)(=O)c1cccc(-c2cc(C(=O)NC3CCN(C)CC3)c(C)c3[nH]c4ncc(C)cc4c23)c1 | 1850 nM (active) | 117 nM (active) |  | 10400 nM (active) | 2610 nM (active) | 522 nM (active) |  | 1040 nM (active) |  | 1850 nM (active) |
| Cc1ccc2nc(NC(=O)CSc3nc4c(c(=O)n3-c3ccccc3)SCC4)sc2c1 |  | 8270 nM (active) | 14700 nM (active) |  |  | inactive | 5220 nM (active) | inactive | 20800 nM (active) |  |
| Cc1cc(Nc2cc(N3CCN(C)CC3)nc(Sc3ccc(NC(=O)C4CC4)cc3)n2)n[nH]1 |  | 92.8 nM (active) | inactive | 9270 nM (active) |  | 5850 nM (active) | 2610 nM (active) | 16500 nM (active) | 9270 nM (active) |  |
| CC(C)C[C@H](NC(=O)CNC(=O)c1cc(Cl)ccc1Cl)B(O)O |  | inactive |  | 928 nM (active) | 465 nM (active) |  |  |  | 165 nM (active) | 369 nM (active) |
| CC(C)CC(=O)Nc1n[nH]c2c1CN(C(=O)C1CCN(C)CC1)C2(C)C |  |  | inactive | 16500 nM (active) | 6570 nM (active) | inactive |  |  | 1310 nM (active) | inactive |
| CC=C1NC(=O)[C@H]2CSSCCC=C[C@H](CC(=O)N[C@H](C(C)C)C(=O)N2)OC(=O)[C@H](C(C)C)NC1=O |  | 14700 nM (active) | inactive | inactive |  | inactive |  |  | inactive |  |
| Cc1ccc(C(=O)Nc2ccc(CN3CCN(C)CC3)c(C(F)(F)F)c2)cc1C#Cc1cnc2cccnn12 |  | 3.7 nM (active) | inactive | 2930 nM (active) | 20800 nM (active) | 5220 nM (active) | inactive |  | 585 nM (active) | 10400 nM (active) |
| CCC(=C(c1ccccc1)c1ccc(OCCN(C)C)cc1)c1ccccc1 |  | 20800 nM (active) | inactive |  |  | inactive |  | 18500 nM (active) |  |  |
| Nc1cc(C(F)(F)F)c(-c2cc(N3CCOCC3)nc(N3CCOCC3)n2)cn1 |  | 4140 nM (active) |  | 5220 nM (active) | 5850 nM (active) | 4140 nM (active) | 3690 nM (active) |  | 5850 nM (active) |  |
| COc1cccc(-c2ccc(NC(=O)C3=C(C(=O)O)CCC3)c(F)c2)c1 |  | 18500 nM (active) | inactive | 14700 nM (active) | 1170 nM (active) | 7370 nM (active) |  |  |  | inactive |
| CC(C)(C)OC(=O)Nc1ccc(-c2cc(C(=O)NCCCCCCC(=O)NO)no2)cc1 |  |  | inactive | 1470 nM (active) | 5220 nM (active) | 10400 nM (active) |  |  | 1850 nM (active) |  |
| Cc1nc(Nc2n[nH]c3c2CN(C(=O)N[C@H](CN(C)C)c2ccccc2)C3(C)C)c2sccc2n1 |  |  | inactive | inactive | inactive | inactive |  | inactive | inactive |  |
| Nc1ccn([C@@H]2O[C@H](CO)[C@H](O)C2(F)F)c(=O)n1 | 7.4 nM (active) |  |  | inactive |  | 5850 nM (active) | 2330 nM (active) |  |  | 2930 nM (active) |
